{"source": "PubChem BioAssay AID540355", "about": "(National Center for Advancing Translational Sciences (NCATS), 2011)", "note": "Some of the results follow. Results filed as inconclusive are left out. Unmarked numbers belong to inactive results. Active and inactive are the calls of the source. The call rests on the fitted dose curve; in most records, active means well fitted inhibition curve with a large enough effect; inconclusive means small, poorly fitted or top-dose-only effect; inactive means no such curve, though single readings can be large or run the other way.", "data": [{"target": "4'-phosphopantetheinyl transferase Sfp (Bacillus subtilis (strain 168)) (UniProt P39135)", "sequence (P39135 whole entry, looked up)": "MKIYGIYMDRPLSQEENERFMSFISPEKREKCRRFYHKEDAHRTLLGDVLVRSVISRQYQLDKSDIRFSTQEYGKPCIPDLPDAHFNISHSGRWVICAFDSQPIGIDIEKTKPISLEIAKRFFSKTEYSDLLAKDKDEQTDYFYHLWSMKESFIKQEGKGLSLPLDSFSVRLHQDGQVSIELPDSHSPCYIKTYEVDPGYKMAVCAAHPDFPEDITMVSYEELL", "test": "Gel-Based Assay for Inhibitos of Bacillus subtilis Sfp phosphopantetheinyl transferase (PPTase): Chemistry Optimization Followup", "details": "purified Sfp PPTase, gel-based product detection; series mostly up to 250 µM; activity change, negative = inhibition: at the top concentration", "excerpt": "The covalent attachment of a phosphopantetheinyl (4'-PP) arm to a variety of synthases and other proteins is a key posttranslational protein modification. The 4'-PP is installed on the proteins post-translationally from coenzyme A (CoA) on a conserved serine residue by action of phosphopantetheinyl transferase (PPTase) enzymes. Phosphopantetheinylation is essential for synthase activity, and removal of the PPTase gene precludes natural product synthesis in microorganisms, or in the case of fatty acid biosynthesis, renders the organism unviable. PPTase enzymes belong to a distinct structural superfamily. Within bacteria, these enzymes are grouped into two classes based upon primary structure, the AcpS-Type and Sfp-Type PPTases.\nSfp-type PPTases, corresponding to an activator of surfactin production in Bacillus subtilis, are responsible for modifying type I polyketide and nonribosomal peptide synthases of prokaryotes. Sfp-type PPTases are responsible for the activation of a variety of pathogen-associated virulence factors. Among these compounds are toxins such as mycolactone from Mycobacterium ulcerans, siderophores such as vibriobactin from Vibrio cholerae or mycobactin from Mycobacterium tuberculosis, as well as the mycolic acids which form the waxy cell wall of Mycobacteria. The biosyntheses of these natural products are considered attractive targets for drug design.\nIn this assay, compounds were evaluated by monitoring of fluorescence transfer to whole carrier protein substrates via polyacrylamide gel electrophoresis. See Yasgar, et al. (PMID: 20094656) for further details on assay. This assay was used to evaluate follow-up compounds from the primary screen (AID: 1490).\nNIH Chemical Genomics Center [NCGC]\nNIH Molecular Libraries Probe Centers Network [MLPCN]\nAssay Submitter (PI): Michael Burkart, University of California, San Diego\nA DMSO solution of confirmed hits (0.5 microL) was added to a 1.33X enzyme solution (15 microL, containing 26.6 nM Sfp, 66 mM HEPES, 13.3 mM MgCl2, 0.0133% NP-40, 0.133% BSA, pH 7.6). After a 10 minute incubation, the enzymatic reaction was initiated by the addition of 4 X substrate solution (4 microL, containing 50 microM Rhodamine CoA and 50 microM apo-Actinorhodin-ACP). The reactions were terminated after a 30 minute incubation at room temperature by the addition of 2X quench solution (20 microL, containing 4 M Urea, 25 mM EDTA, 0.004% phenol red, pH 8.0). Samples were separated under native conditions on a 20% polyacrylamide gel using standard Laemmli conditions. Following the run, gels were imaged with a Chemi-Doc Plus imager (Bio-Rad, Hercules, CA) and band intensity quantified using the ImageJ software package. Pixel density values were normalized to control wells (SCH202676) and fit with the 4-parameter Hill equation using in-house tools.", "units": {"activity change, negative = inhibition": "%"}, "values": [{"compound": "Cc1cc(C)nc(NC(=S)N2CCN(c3cccc(C#N)c3)CC2)c1", "Potency": "10 µM (active)"}, {"compound": "Cc1cc(C)nc(NC(=S)N2CCN(c3ccc4nonc4c3)CC2)c1", "Potency": "10 µM (active)"}, {"compound": "Cc1ccc(N2CCN(C(=S)Nc3cc(C)ccn3)CC2)cc1", "Potency": "3.16 µM (active)"}, {"compound": "Cc1cc(C)nc(NC(=S)N2CCN(c3cccc(C(F)(F)F)c3)CC2)c1", "Potency": "1.58 µM (active)"}, {"compound": "Cc1cc(C)nc(NC(=S)N2CCN(c3ccc(Cl)cc3C(F)(F)F)CC2)c1", "Potency": "6.75 µM (active)"}, {"compound": "COc1cccc(NC(=S)N2CCN(c3ccc(Cl)cc3Cl)CC2)n1", "activity change, negative = inhibition": 44.2}, {"compound": "FC(F)(F)c1cccc(N2CCN(C(=S)Nc3ccncc3)CC2)c1", "activity change, negative = inhibition": 5.42}, {"compound": "COc1ccnc(NC(=S)N2CCN(c3ncc(C(F)(F)F)cc3Cl)CC2)c1", "Potency": "3.02 µM (active)"}, {"compound": "COc1cccc(NC(=S)N2CCN(c3ccccc3C(F)(F)F)CC2)n1", "activity change, negative = inhibition": 61.4}]}]}
